Sampled rows, rich in hits. Any-hit rate of the full collection: about 6.6%.
MCF10A rereplic = induces DNA re-replication in MCF 10a normal breast cells. Potency, µM (titrated, usually from 46.1 µM), usual class: activators. MCF 10A DNA re-replication, Hoechst nuclear intensity, 48 h. AID 624296. 2.9% of 350,000 active; further: nearly all actives have a fitted effect of over 50% in size
RGS4 inhibitor = human RGS4 inhibition; P49798; Transcreener GDP fluorescence polarization, RGS4-accelerated GTP hydrolysis; Potency, µM (highest dose often 114 µM), hits mostly inhibitors; 0.039% of 390,000 active; further: nearly all actives have a fitted effect of over 75% in size
Target sequence (P49798 whole entry, looked up): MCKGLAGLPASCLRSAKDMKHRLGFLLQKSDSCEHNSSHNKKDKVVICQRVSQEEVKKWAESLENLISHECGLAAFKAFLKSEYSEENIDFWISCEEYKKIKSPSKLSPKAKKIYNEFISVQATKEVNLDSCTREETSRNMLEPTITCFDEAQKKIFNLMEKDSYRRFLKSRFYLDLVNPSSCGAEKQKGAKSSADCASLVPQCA
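MLSMR compounds (23 nl, pin-transferred) preincubated 10 min at room temperature with a 500nM (2x) first reagent, then RGS4 at 900nM (2x) plus Transcreener GDP mix added; fluorescence polarization (620/688 nm) read before and after 90 min at 30 °C.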
SW480 rereplic = inducers of DNA re-replication in SW480 colon cancer cells; Potency, µM (titrated, usually from 46.1 µM), actives largely listed as activators; AID 624297; SW480 DNA re-replication, Hoechst DNA content imaging, 48 h; 1.8% of 340,000 active; further: nearly all actives have a fitted effect of over 55% in size
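Treated cells incubate 48 hr (37 C, 5% CO2), are stained 40 min with Hoechst, and nuclear fluorescence is enumerated; a rise in nuclei with high DNA signal marks re-replication.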
KB-3-1 tox = KB-3-1 parental cell cytotoxicity; AID 1347075; Potency, µM (highest dose often 46.1 µM), actives largely listed as cytotoxic; 1.4% of 400,000 active; KB-3-1 viability, CellTiter-Glo ATP luminescence, 72 h; further: nearly all actives have a fitted effect of over 60% in size
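Screening of KB-3-1 cells (DMEM, 10% FBS, phenol-red free) ran from lowest to highest compound concentration; after 72 h at 37 °C viability was read luminescently and curves fitted.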
KB-V1 cytotox = KB-V1 MDR subline cytotoxicity; KB-V1 MDR cells viability, CellTiter-Glo, 72 h; Potency, µM (series often up to 46.1 µM), actives largely listed as cytotoxic; 3.4% of 400,000 active; further: nearly all actives have a fitted effect of over 60% in size
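Luminescent ATP read-out (CellTiter-Glo, 10 min) measures survival of drug-selected KB-V1 MDR cells after 72 h, 37 degrees C compound exposure. Medium: phenol-red-free DMEM, 10% FBS. Values from fitted concentration-response curves.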
PTAP TSG101 blk = blocks PTAP/TSG101 interaction to inhibit HIV-1 budding; Q99816; Fluorescence polarization, FITC-PTAP peptide / Tsg101 binding; Potency, µM (highest dose often 115 µM), usual class: inhibitors; 340,000 tested, under 10 active; active means well fitted inhibition curve with a large enough effect in the main read-out, with a control signal flat, not every such curve was filed as active; inconclusive means small, poorly fitted or top-dose-only effect, or effect the other way, or a change in a side signal; inactive means no such curve, though single readings can be large or run the other way
Target sequence (Q99816 whole entry, looked up): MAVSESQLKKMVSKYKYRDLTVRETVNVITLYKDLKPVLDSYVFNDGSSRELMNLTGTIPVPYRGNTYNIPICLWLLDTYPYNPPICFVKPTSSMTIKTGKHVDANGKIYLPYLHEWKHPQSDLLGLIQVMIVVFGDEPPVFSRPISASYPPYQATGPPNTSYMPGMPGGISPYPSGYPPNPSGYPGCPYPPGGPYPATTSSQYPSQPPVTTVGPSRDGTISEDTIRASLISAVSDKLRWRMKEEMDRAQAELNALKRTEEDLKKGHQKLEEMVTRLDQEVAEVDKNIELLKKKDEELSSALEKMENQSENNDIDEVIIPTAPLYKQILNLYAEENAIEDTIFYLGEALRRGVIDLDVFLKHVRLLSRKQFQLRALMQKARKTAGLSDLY
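Tsg101 binding domain (10 uM final) was mixed with compound and a FITC-labeled PTAP peptide (50 nM final) in HEPES pH 7.5 buffer with NaCl, Tween 20, EDTA and TCEP; fluorescence polarization was read after 20 min at r.t.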
Large screens that a line does not name were inactive; ! = a repeat was not active. Unless noted, the call rests on the fitted dose curve; in most records, active means well fitted curve in the direction sought with a large enough effect; inconclusive means small, poorly fitted or top-dose-only effect, or another doubt; inactive means no such curve, though single readings can be large; an effect the other way counts as inactive or inconclusive.

CN1C(=O)C(=Cc2ccccc2Oc2ccc(Cl)cc2)C(=O)N(C)C1=O	RGS4 inhibitor inconclusive, SW480 rereplic inconclusive, KB-3-1 tox inconclusive, KB-V1 cytotox inconclusive
O=c1[nH]c(=O)n(-c2ccc(Cl)cc2)c(O)c1C=Nc1ccc(S(=O)(=O)Nc2nccs2)cc1	none
COC(=O)C1=C(c2ccc(-c3ccccc3)c(F)c2)C[C@@H]2CC[C@H]1N2C(=O)N1CCOCC1	KB-3-1 tox 18µM
ClCCN(CCCl)c1ccc(C=Nc2ccncc2)cc1	none (no result: MCF10A rereplic, RGS4 inhibitor, SW480 rereplic, PTAP TSG101 blk)
CCN1C[C@@]2(COC)C3[C@@H](OC)C4[C@@H]1C3([C@@H]1C[C@]3(O)[C@H](OC(=O)c5ccccc5)[C@@H]1[C@]4(OC(C)=O)[C@@H](O)[C@@H]3OC)[C@H](OC)C[C@H]2O	none (no result: MCF10A rereplic, SW480 rereplic, KB-3-1 tox, KB-V1 cytotox, PTAP TSG101 blk)
C=CCn1cc(C=C2C(=O)NC(=O)NC2=O)c2ccccc21	none
COC(=O)C12CCc3c(ccc4cc(OC)ccc34)C1=CC(=O)C2 (configuration not stated)	KB-3-1 tox inconclusive, KB-V1 cytotox 21µM
C[C@H]1[C@@H](OS(=O)(=O)O)C[C@@H]2C[C@H]([C@@H](O)c3cc(=O)[nH]c(=O)[nH]3)NC3=NC[C@H]1N32	MCF10A rereplic inconclusive, SW480 rereplic inconclusive, KB-3-1 tox 1µM, KB-V1 cytotox 2.1µM
O=C1NC(=O)C(CCc2ccncc2)(Cc2cccc(Cl)c2Cl)C(=O)N1c1ccc(Br)cc1 (configuration not stated)	MCF10A rereplic 4.6µM, SW480 rereplic 12µM, KB-3-1 tox 5.2µM, KB-V1 cytotox 8.2µM
CC12CCC3C(CCCC4CC(=O)CCC43C)C1CCC2O (configuration not stated)	KB-3-1 tox inconclusive, KB-V1 cytotox 7.3µM
COC(=O)C1=C(c2ccc(-c3ccccc3)c(F)c2)C[C@@H]2CC[C@H]1N2C(=O)NCC1CC1	MCF10A rereplic inconclusive, SW480 rereplic inconclusive, KB-3-1 tox inconclusive, KB-V1 cytotox inconclusive
COC(=O)c1ccc(NC(=O)CSc2nc3ccc(N4C(=O)C5C6C=CC(C6)C5C4=O)cc3s2)cc1 (configuration not stated)	MCF10A rereplic inconclusive, KB-3-1 tox 21µM, KB-V1 cytotox 21µM
COC(=O)C1=C(c2ccc(-c3ccccc3)c(F)c2)C[C@@H]2CC[C@H]1N2C(=O)N1CCCCC1	MCF10A rereplic inconclusive, KB-V1 cytotox inconclusive
Cc1cc(C=C2C(=O)N(C)C(=O)N(C)C2=O)c(C)n1-c1ccccc1	none
CN1C(=O)C(=Cc2ccc(OCCN(C)c3ccccn3)cc2)C(=O)N(C)C1=O	MCF10A rereplic 0.41µM, KB-V1 cytotox inconclusive
COc1ccc(OCC(=O)N2CCN(CCc3ccccn3)CC2)cc1	none (no result: MCF10A rereplic, SW480 rereplic, PTAP TSG101 blk)
COc1ccc(S(=O)(=O)Nc2cc([N+](=O)[O-])ccc2OC)cc1	MCF10A rereplic inconclusive, SW480 rereplic inconclusive, KB-3-1 tox inconclusive, KB-V1 cytotox 18µM
c1ccc(CNC2CCCCCCC2)cc1 (tested in a mixture with another compound)	KB-V1 cytotox 23µM
CSCCC(c1nnnn1-c1c(C)cccc1C)N1CCC2(CC1)C(=O)NCN2c1ccccc1 (configuration not stated)	KB-3-1 tox inconclusive (no result: MCF10A rereplic, RGS4 inhibitor, SW480 rereplic, PTAP TSG101 blk)
COc1cc([C@@H]2c3cc4c(cc3[C@@H](O)C3COC(=O)C32)OCO4)cc(OC)c1O (some centres not stated)	none (no result: MCF10A rereplic, SW480 rereplic, KB-3-1 tox, KB-V1 cytotox, PTAP TSG101 blk)
CCCN1C[C@H](C)N([C@H](c2ccc(C(=O)N(CC)CC)cc2)c2cccc(OC)c2)C[C@H]1C	none (no result: MCF10A rereplic, SW480 rereplic, KB-3-1 tox, KB-V1 cytotox, PTAP TSG101 blk)
CCc1ccc(N2C(=O)NC(=O)C(CCc3ccncc3)(CCc3ccncc3)C2=O)cc1	none
CCC(=O)N1N=C(c2c(O)n(C)c(=O)n(C)c2=O)CC1c1ccccc1 (configuration not stated)	SW480 rereplic inconclusive, KB-3-1 tox 21µM, KB-V1 cytotox inconclusive
CC1(C)N(O)C(c2ccc(C(=O)O)cc2)=[N+]([O-])C1(C)C	none (no result: MCF10A rereplic, SW480 rereplic, KB-3-1 tox, KB-V1 cytotox, PTAP TSG101 blk)
NS(=O)(=O)c1cc([C@@]2(O)NC(=O)c3ccccc32)ccc1Cl	none (no result: RGS4 inhibitor, KB-3-1 tox, KB-V1 cytotox, PTAP TSG101 blk)
C[C@]12C=CC(=O)C=C1CC[C@@H]1C2=CC[C@]2(C)[C@@H](C(=O)CN3CCN(c4cc(N5CCCC5)nc(N5CCCC5)n4)CC3)CC[C@@H]12	MCF10A rereplic inconclusive, RGS4 inhibitor 11µM!
Cn1c(O)c(C2=NN(C(=O)CCl)C(c3ccccc3)C2)c(=O)n(C)c1=O (configuration not stated)	none
COc1ccc(Oc2cc(NC(=O)c3nn(C)cc3[N+](=O)[O-])cc([N+](=O)[O-])c2)cc1	MCF10A rereplic 2.1µM, SW480 rereplic inconclusive, KB-3-1 tox 21µM, KB-V1 cytotox inconclusive
O=c1[nH]c2ccccc2n1C1CCN(C(c2cccs2)c2nnnn2Cc2ccccc2)CC1 (configuration not stated)	KB-3-1 tox inconclusive, KB-V1 cytotox 15µM (no result: MCF10A rereplic, RGS4 inhibitor, SW480 rereplic, PTAP TSG101 blk)
CN1C(=O)C(=Cc2sc(=O)n(-c3ccccc3)c2N(C)C)C(=O)N(C)C1=O	MCF10A rereplic 18µM, KB-3-1 tox inconclusive
Clc1cccc(/C=N\Nc2nccs2)c1	MCF10A rereplic 5.8µM, KB-V1 cytotox inconclusive
CCC1CN2CCc3cc(OC)c(OC)cc3C2CC1CC1NCCc2c1[nH]c1ccc(O)cc21 (configuration not stated)	MCF10A rereplic inconclusive, SW480 rereplic inconclusive, KB-3-1 tox 0.41µM
COC(=O)C1=C(c2ccc(-c3ccccc3)c(F)c2)C[C@@H]2CC[C@H]1N2C(=O)NC1Cc2ccccc2C1	SW480 rereplic 3.7µM, KB-3-1 tox inconclusive
COC(=O)C1=C(c2ccc(-c3ccccc3)c(F)c2)C[C@@H]2CC[C@H]1N2C(=O)N1CCCC1	KB-3-1 tox 18µM, KB-V1 cytotox inconclusive (no result: PTAP TSG101 blk)
N=C(N)c1ccc(CS(=O)(=O)F)cc1	none (no result: MCF10A rereplic, SW480 rereplic, KB-3-1 tox, KB-V1 cytotox, PTAP TSG101 blk)
O=C1NC(=O)C(=Cc2cn(CCOc3ccc4c(c3)OCO4)c3ccccc23)C(=O)N1	MCF10A rereplic inconclusive, SW480 rereplic inconclusive, KB-3-1 tox 21µM, KB-V1 cytotox inconclusive, PTAP TSG101 blk inconclusive
Cc1ccc(S(=O)(=O)N2CCCCC2)cc1NC(=O)CSc1ncnc2ccccc12	MCF10A rereplic inconclusive, SW480 rereplic inconclusive, KB-V1 cytotox 16µM
CCCC12CN3CC(CCC)(CN(C1)C3c1ccccn1)C2=O (configuration not stated)	KB-V1 cytotox 2.6µM!
CCC(=O)Nc1cc(C(=O)O)ccc1S(=O)(=O)c1ccc(C)cc1	none

High-throughput results (PubChem)
